# From PubChem BioAssay
# A selection: hits, their analogues and other compounds. The true share with any hit is near 7.5%.
# Rab9 prom act: qHTS Assay for Rab9 Promoter Activators; Huh7 Rab9 promoter-luciferase reporter, luminescence, 24 h; Potency, µM (highest dose often 9.22 µM), for the others: at the top dose activation, negative = inhibition, usual class: activators; 320,000 compounds, 2.8% hits; AID 485297, 2010; note: % of control where 0% means no effect; nearly all actives have a fitted effect of over 60% in size
#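 Measured in stably transfected Huh7 cells bearing a Rab9 promoter–luciferase construct: 24 h compound treatment at 37 °C, followed by luminescence detection.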
# ELG1 genotox: qHTS screen for small molecules that induce genotoxicity in human embryonic kidney (HEK293T) cells expressing luciferase-tagged ELG1 | HEK293T ELG1-luciferase reporter, luminescence, 16 h | Potency, µM (titrated, usually from 46 µM), for the others: at the highest dose activity change, positive = activation, hits mostly activators | 330,000 compounds, 1.3% hits | AID 504466, 2011; note: % of control where 0% means no effect; nearly all actives have a fitted effect of over 60% in size
#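 Step 1: seed 2,000 HEK293T ELG1-luciferase cells per well. Step 2: add compound or DMSO, incubate 16 hr at 37 °C. Step 3: ONE-Glo, 30 min at room temperature, read luminescence.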
# SMN2 splice enh: qHTS Assay for Enhancers of SMN2 Splice Variant Expression | HEK293 SMN2-luciferase splicing reporter, luminescence, 30-36 h | Potency, µM (top dose mostly 46.1 µM), without a hit: at the top dose activity change, positive = activation, usual class: activators | 210,000 compounds, 2.8% hits; note: % of control where 0% means no effect; nearly all actives have a fitted effect of over 55% in size
#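 HEK293 cells carry an SMN2 […]–luciferase reporter in which exon 7 inclusion puts luciferase in frame. Cells were plated 10-12 h before compound addition, then incubated 30-36 h at 37C. ONE-Glo luminescence was read; sodium butyrate at 4.5 mM final served as control.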
# FLuc counter: qHTS profiling assay for firefly luciferase inhibitor/activator using purifed enzyme and Km concentrations of substrates (counterscreen for miR-21 project). Luciferin 4-monooxygenase (Photinus pyralis), P08659. purified FLuc, Km substrates, luminescence inhibition. Potency, µM (titrated, usually from 57.5 µM), without a hit: at the top dose activity change, negative = inhibition, most hits filed as inhibitors. 360,000 compounds, 6.9% hits;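 note: plate controls were vehicle for no effect and reference inhibitor for full effect; nearly all actives have a fitted effect of over 55% in size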
# Target sequence (P08659 whole entry, looked up): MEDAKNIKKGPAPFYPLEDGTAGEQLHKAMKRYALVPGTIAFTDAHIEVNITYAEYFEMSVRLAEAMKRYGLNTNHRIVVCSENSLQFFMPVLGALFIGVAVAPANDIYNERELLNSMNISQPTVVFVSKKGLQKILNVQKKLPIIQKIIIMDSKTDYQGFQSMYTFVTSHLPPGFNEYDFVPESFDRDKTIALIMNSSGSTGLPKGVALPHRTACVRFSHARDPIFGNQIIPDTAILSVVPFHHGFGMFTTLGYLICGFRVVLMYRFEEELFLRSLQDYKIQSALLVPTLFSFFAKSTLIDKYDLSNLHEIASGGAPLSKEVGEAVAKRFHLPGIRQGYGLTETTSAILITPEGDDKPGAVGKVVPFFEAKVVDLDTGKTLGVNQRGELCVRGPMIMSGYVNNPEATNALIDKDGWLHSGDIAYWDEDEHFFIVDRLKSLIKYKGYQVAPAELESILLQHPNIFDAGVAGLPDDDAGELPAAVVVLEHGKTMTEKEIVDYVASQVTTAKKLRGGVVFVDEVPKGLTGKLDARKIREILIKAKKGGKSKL
#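 Biochemical qHTS of compounds, final roughly 60 µM downward over six points, against 10 nM purified firefly luciferase using Km concentrations of substrates (10 uM D-luciferin, 10 uM ATP) in Tris acetate pH 7.5 buffer; luminescence output.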
# NPC1 prom act: qHTS Assay for NPC1 Promoter Activators | Huh7 NPC1 promoter luciferase reporter, 24 h | Potency, µM (doses to about 9.22 µM), for the others: top-dose activation, usual class: activators | 320,000 compounds, 2.4% hits | AID 485313, 2010; note: % of control where 0% means no effect; nearly all actives have a fitted effect of over 60% in size
#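 Stable NPC1-promoter luciferase Huh7 line; cpd (DMSO) 24 h, 37 °C, 5% CO2; Amplite luciferase reagent 10 min RT; luminescence readout. qHTS format.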
# KinaseGlo FLuc: Counterscreen for Luciferase (Kinase-Glo TM) Inhibition. Kinase-Glo luciferase, ATP luminescence, 8 min. Potency, µM (series often up to 38.3 µM), without a hit: at the top dose activity change, negative = inhibition, hits mostly inhibitors. 200,000 compounds, 0.28% hits. AID 1379, 2008; note: % is set by controls: 0 for no effect and ±100 for the full control effect; nearly all actives have a fitted effect of over 60% in size
#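 Inhibition of Kinase-Glo luciferase light generation was assessed at 10 uM ATP in pH 7.2 imidazole buffer, with luminescence measured after eight minutes at ambient temperature.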
# An asterisk follows results filed as active; ? = inconclusive; / = no result shown; [ ] = remark or other dose. Calls come from the whole dose curve; as a rule, active = well fitted curve in the direction sought with a large enough effect; inconclusive = small, poorly fitted or top-dose-only effect, or another doubt; inactive = no such curve, though single readings can be large; an effect the other way counts as inactive or inconclusive. Potency is the fitted concentration of half-maximal effect.
SMILES,Rab9 prom act,ELG1 genotox,SMN2 splice enh,FLuc counter,NPC1 prom act,KinaseGlo FLuc
COc1ccc(OC)c(C(=O)CSc2nnnn2C)c1,5%,-2%,1%,-1%,18%,-4%
COc1ccc(-c2cn3nc(N4CCC(C(=O)NCc5ccccc5F)CC4)sc3n2)cc1,/,/,/,-7%,/,/
Cc1noc(C)c1NC(=O)Nc1ccc2c(c1)C(=O)N([C@H](C)CO)C[C@H](C)[C@H](CN(C)C)O2,/,-1%,/,/,/,/
CCc1ccc(Nc2nc(-c3cc4cccc(OC)c4oc3=O)c(CC)s2)cc1,/,/,/,-12%,/,/
CCOC(=O)N/N=C\c1ccc(OC(=O)c2ccc3c(c2)OCO3)cc1,21%,10%,-4%,15µM*,12%,-9%
Cc1ccc(NC(=S)Nc2ccc3cn[nH]c3c2)cc1,-3%,-2%,17%,?,0%,-1%
O=C(N/N=C/c1ccsc1)c1cc2ccccc2o1,25%,9%,/,?,1%,/
O=C(O)CCC(=O)c1ccc2ccc3cccc4ccc1c2c34,-4%,4%,-13%[9.22 µM],21µM*,-1%,-2%[7.66 µM]
O=C(NC(=S)Nc1ccc(CN2CCCCC2)cc1)c1cc2ccccc2o1,-1%,2%,/,-3%,3.2µM*,/
COc1cccc(NC(=O)c2oc3ccccc3c2NC(=O)c2cc3ccccc3o2)c1,/,/,1%,?,/,/
NC(=S)NNC(=O)c1cccc(Br)c1,-4%,0%,24%,5%,-6%,0%
CCN(c1ccccc1)c1cc(NC)[n+](C)c(C)n1,/,/,/,/,/,-1%
Nc1ccc(C(=O)OCc2nc3ccccc3s2)cc1,27%,?,2%,17µM*,17%,-3%
CCc1c(O)nc(SCC(=O)Nc2nc3ccccc3s2)n(-c2ccccc2)c1=O,-2%,0%,/,-7%,-1%,/
CS(=O)(=O)c1ccc2nc(NC(=O)c3ccco3)sc2c1,1.6µM*,?,7.9µM*,4.8µM*,2.8µM*,?
Cc1ccc(NC(=O)Nc2ccc(Cl)cn2)cc1,4µM*,?,11µM*,?,13%,-1%
CC1(C)OC(=O)C(=Cc2ccc(-c3ccc(Cl)c(C(=O)O)c3)o2)C(=O)O1,-1%,-2%,10%,15µM*,-4%,-2%
CCOC(=O)c1noc2ncn(CC(=O)Nc3ccccc3OC)c(=O)c12,/,/,/,-6%,/,/
Cc1cc(C)cc(NC(=O)c2cccc(C(=O)Nc3cc(C)cc(C)c3)c2)c1,/,/,-4%,-6%,/,/
O=C(Nc1ncc2c(n1)-c1ccccc1CC2)c1cccs1,20%,1%,-5%,19µM*,15%,0%
Cc1nc(N2CCCC2)ncc1C(=O)Nc1ccccc1,/,/,/,-8%,/,/
COc1cc2ccccc2cc1C(=O)Nc1ccc(N2CCN(C(=O)C(C)C)CC2)cc1,-1%,-13%,/,-8%,2%,/
CCOC(=O)C1CCCN(C(=O)CN2C(=O)/C(=C/c3ccc(OC)cc3)Oc3ccccc32)C1 (configuration not stated),-1%,-15%,-50%,15µM*,0%,-5%
Cc1ccc(Nc2nc(-c3c(C)nc4ncccn34)cs2)cc1,-30%,18%,-2%,-21%,-14%,-8%
COc1ccc(CNC(=O)C2CCN(S(=O)(=O)Cc3ccccc3)CC2)cc1,/,/,/,-5%,/,/
SMILES,Rab9 prom act,ELG1 genotox,SMN2 splice enh,FLuc counter,NPC1 prom act,KinaseGlo FLuc
CCc1c(-c2ccccc2)nc2nc(C)c(C)nn12,7%,13%,-17%,?,2%,-2%
COc1ccc(-c2noc(-c3cccnc3NCc3ccco3)n2)cc1,/,/,/,0%,/,/
Cc1ccc(/C(N)=N/OC(=O)c2ccc3ccccc3c2)cc1,?,?,/,6.7µM*,?,/
O=C(O)CCc1nc(-c2cccs2)no1,-1%,-1%,-6%,2%,-6%,-2%
CC1CCN(C(=O)CSc2ccc(-c3ccc4c(c3)OCCO4)nn2)CC1,14%,-1%,/,11µM*,2%,/
CCCN1CCC(=O)N([C@H](CSc2ccc(OC)cc2)CC(C)C)CC1,?,?,/,15µM*,?,/
O=C(COc1ccccc1Cl)OCc1cc(=O)n2nc(C3CCCCC3)sc2n1,/,/,/,-17%,/,/
Cc1ccsc1/C=N/NC(=O)c1nnn(-c2nonc2N)c1C(C)C,-1%,-1%,/,17µM*,-3%,/
Cc1ccc(N/N=C2\CS(=O)(=O)N(C)c3ccsc32)cc1,?,17%,0.89µM*,12µM*,3.5µM*,-2%
CC(C)(C)C(=O)Nc1ccc2oc(-c3cc(F)c(F)cc3Cl)nc2c1,4.5µM*,5.2µM*,25%,2.7µM*,?,0%
O=C(NCCc1csc(-c2cccnc2)n1)c1ccc(Cl)cc1,-1%,-3%,/,9.5µM*,-2%,/
CC(=O)N(C)c1nnc(-c2ccccn2)s1,15%,?,20µM*,?,27%,-13%
COC(=O)c1c(NC(=O)c2ccco2)sc(C)c1C,-3%,4%,?,1%,9%,6%
N#Cc1ccccc1NC(=O)c1ccc2c(c1)OCCO2,?,?,/,21µM*,?,/
COC(=O)c1ccc(C(/C=C/[C@@H](C)C(=O)N[C@H](C)CO)NC(=O)OCc2ccccc2)cc1 (some centres not stated),/,/,6%,/,/,0%
COc1ccccc1-c1noc(CCC(=O)Nc2cc(C(F)(F)F)ccc2Cl)n1,8%,-16%,-38%,19µM*,1%,-1%
CCC(C)NC(=O)CSc1nc2cc3c(cc2c(=O)n1CCCCCC(=O)NCc1ccc(OC)cc1)OCO3 (configuration not stated),/,/,/,-2%,/,/
O=C1NC(c2ccccc2Cl)=N/C1=C/c1ccco1,?,?,/,0.3µM*,9%,/
CC(NC(=O)c1cc(COc2cccc(C(F)(F)F)c2)on1)c1nccs1 (configuration not stated),2.8µM*,?,/,15µM*,?,/
O=C(N/N=C/c1ccccn1)c1ccc(Br)cc1,?,?,9%,11µM*,?,-6%
COC(=O)c1scc(-c2ccc(C)cc2)c1S(=O)(=O)N1CCN(c2ccc(C)cc2C)CC1,/,/,/,-7%,/,/
